The supplement of paper PMC11732987, “Enantioselective OTUD7B fragment discovery through chemoproteomics screening and high-throughput optimisation” (Communications Chemistry, 2025)

How the values were obtained:
Experiment in all cases: log2 ratio of Biotin-Ahx-Ub-VS probe labelling (fragment/DMSO); higher = less target engagement (more negative = stronger competition), active = hit call of the paper (q ≤ 0.05, log2 ratio ≤ -1)
Details in all cases: compound concentration: 200 uM; treatment time: 3 h
OTUD6B = target: T1, OTUD6B (UniProt Q8N6M0)
T1 sequence (whole entry): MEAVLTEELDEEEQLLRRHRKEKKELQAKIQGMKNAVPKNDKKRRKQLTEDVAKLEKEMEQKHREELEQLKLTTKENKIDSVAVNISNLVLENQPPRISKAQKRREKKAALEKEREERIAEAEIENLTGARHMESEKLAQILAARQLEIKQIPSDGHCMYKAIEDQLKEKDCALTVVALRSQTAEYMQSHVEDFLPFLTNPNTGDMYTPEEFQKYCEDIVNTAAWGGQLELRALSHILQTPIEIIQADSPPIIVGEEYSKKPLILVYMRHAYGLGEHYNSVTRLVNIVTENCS
Outline: (§1)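 Lysate from HEK293T cells, 495 µg per sample in Tris/CHAPS/IGEPAL buffer with protease inhibitors, was treated for 3 h in triplicate with fragment at 200 µM or vehicle. Biotin-Ahx-Ub-VS was next added at 0.5 µM final for 1 h. The labelled DUBs were enriched with NeutrAvidin, digested with LysC and trypsin, and run by diaPASEF LC-MS/MS, with values given as average log2 fragment/vehicle ratios by unpaired t-test on global-median-normalised Spectronaut quantities of proteins with ≥2 unique peptides.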

OTUD7B = target: T2, OTUD7B (UniProt Q6GQQ9)
T2 sequence (whole entry): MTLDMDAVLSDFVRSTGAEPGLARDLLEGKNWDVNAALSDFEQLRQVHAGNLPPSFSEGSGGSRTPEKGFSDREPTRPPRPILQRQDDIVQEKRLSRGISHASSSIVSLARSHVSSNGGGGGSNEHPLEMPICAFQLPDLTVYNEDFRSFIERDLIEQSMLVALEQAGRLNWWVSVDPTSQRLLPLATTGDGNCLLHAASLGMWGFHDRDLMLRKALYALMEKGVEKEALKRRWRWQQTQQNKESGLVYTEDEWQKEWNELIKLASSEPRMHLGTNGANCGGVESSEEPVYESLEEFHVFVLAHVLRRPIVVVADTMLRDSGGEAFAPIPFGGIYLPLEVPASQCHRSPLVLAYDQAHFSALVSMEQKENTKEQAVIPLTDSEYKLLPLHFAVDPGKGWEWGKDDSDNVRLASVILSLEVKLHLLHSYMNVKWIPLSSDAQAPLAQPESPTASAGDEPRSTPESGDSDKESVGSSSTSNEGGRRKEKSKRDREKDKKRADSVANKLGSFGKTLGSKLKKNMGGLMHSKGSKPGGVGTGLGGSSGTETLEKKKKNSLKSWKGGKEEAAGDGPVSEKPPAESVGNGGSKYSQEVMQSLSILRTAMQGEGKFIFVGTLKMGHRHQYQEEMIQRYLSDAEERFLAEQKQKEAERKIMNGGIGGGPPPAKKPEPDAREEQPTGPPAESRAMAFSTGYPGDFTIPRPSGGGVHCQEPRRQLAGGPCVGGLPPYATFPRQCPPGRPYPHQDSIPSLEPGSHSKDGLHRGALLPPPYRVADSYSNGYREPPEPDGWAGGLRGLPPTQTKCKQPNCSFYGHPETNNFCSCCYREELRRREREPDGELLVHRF
Outline: as §1

PRPF8 = PRPF8 (UniProt Q6P2Q9)
Outline: as §1

PSMD7 = target: T3, PSMD7 (UniProt P51665)
T3 sequence (whole entry): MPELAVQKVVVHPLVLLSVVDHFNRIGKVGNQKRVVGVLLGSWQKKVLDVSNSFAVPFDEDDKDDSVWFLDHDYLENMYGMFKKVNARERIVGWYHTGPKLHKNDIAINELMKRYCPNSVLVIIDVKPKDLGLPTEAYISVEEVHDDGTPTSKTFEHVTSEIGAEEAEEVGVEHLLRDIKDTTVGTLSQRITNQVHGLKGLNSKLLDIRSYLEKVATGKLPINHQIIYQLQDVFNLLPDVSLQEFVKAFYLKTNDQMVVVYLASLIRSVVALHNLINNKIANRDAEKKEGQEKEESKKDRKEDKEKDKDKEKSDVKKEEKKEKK
Outline: as §1

UCHL1 = UCHL1 (UniProt P09936)
Outline: as §1

UCHL3 = target: T4, UCHL3 (UniProt P15374)
T4 sequence (whole entry): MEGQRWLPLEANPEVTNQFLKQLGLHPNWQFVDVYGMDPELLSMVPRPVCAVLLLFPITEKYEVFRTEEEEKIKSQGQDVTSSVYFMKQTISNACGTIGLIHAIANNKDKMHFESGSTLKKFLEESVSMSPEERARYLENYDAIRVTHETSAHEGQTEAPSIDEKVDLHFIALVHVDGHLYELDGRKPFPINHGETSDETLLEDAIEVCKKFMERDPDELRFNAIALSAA
Outline: as §1

UCHL5 = target: T5, UCHL5 (UniProt Q9Y5K5)
T5 sequence (whole entry): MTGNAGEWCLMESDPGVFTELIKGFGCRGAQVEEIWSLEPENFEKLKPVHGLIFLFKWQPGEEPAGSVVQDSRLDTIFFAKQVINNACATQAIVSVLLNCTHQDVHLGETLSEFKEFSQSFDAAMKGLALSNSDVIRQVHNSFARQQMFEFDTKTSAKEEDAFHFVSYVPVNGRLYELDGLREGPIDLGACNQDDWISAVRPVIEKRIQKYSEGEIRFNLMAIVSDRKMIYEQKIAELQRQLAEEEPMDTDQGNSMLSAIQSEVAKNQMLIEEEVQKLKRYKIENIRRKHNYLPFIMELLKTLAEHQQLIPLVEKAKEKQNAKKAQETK
Outline: as §1

USP10 = USP10 (UniProt Q14694)
Outline: as §1

USP15 = target: T6, USP15 (UniProt Q9Y4E8)
T6 sequence (whole entry): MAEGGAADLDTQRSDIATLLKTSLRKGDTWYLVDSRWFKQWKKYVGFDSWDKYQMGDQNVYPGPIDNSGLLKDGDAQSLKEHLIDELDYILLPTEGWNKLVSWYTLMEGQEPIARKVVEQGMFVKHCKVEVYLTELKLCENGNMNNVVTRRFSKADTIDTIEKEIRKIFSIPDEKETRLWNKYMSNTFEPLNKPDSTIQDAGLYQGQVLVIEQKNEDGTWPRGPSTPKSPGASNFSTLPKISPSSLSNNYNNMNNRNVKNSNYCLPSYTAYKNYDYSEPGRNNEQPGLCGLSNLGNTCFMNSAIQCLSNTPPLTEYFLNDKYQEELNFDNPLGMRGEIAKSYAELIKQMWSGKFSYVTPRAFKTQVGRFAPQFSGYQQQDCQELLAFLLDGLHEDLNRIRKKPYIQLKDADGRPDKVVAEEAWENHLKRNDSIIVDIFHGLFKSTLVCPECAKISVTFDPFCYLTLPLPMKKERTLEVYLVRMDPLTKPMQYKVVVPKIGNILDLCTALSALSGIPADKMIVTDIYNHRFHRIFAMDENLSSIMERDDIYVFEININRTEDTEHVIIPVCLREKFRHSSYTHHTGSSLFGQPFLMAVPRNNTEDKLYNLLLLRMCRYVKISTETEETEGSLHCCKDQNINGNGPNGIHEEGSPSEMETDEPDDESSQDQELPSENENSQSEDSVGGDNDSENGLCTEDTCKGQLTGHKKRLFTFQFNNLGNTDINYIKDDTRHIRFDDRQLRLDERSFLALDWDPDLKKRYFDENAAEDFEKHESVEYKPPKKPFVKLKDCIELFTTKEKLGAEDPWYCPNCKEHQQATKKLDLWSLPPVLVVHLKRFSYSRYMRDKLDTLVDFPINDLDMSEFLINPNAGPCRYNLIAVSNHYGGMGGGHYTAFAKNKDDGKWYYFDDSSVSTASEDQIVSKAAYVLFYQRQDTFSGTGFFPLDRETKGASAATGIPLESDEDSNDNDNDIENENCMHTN
Outline: as §1

USP16 = USP16 (UniProt Q9Y5T5)
Outline: as §1

Measured: log2 ratio of Biotin-Ahx-Ub-VS probe labelling

Chain of USP10 (Q14694 whole entry): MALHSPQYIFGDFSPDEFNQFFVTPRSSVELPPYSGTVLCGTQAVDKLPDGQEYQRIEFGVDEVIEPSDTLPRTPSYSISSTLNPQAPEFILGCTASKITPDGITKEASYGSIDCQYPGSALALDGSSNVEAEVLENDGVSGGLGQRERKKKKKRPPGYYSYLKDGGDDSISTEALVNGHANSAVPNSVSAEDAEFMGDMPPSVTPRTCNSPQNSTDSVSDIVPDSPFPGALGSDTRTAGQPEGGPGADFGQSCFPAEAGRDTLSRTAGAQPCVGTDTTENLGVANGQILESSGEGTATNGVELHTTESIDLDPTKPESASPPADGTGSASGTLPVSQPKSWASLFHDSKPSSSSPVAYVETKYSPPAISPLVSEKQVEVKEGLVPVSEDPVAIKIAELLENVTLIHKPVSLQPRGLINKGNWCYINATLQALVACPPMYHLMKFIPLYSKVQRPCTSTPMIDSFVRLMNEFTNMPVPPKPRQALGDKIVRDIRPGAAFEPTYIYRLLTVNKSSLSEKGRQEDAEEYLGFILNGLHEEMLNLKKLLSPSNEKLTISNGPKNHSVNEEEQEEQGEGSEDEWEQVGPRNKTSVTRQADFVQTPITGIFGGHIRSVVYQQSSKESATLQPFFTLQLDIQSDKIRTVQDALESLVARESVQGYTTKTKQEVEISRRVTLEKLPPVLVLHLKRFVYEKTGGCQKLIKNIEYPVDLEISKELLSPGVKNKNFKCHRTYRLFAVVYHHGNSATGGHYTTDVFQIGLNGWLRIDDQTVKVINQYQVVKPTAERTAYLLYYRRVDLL
Chain of USP16 (Q9Y5T5 whole entry, looked up): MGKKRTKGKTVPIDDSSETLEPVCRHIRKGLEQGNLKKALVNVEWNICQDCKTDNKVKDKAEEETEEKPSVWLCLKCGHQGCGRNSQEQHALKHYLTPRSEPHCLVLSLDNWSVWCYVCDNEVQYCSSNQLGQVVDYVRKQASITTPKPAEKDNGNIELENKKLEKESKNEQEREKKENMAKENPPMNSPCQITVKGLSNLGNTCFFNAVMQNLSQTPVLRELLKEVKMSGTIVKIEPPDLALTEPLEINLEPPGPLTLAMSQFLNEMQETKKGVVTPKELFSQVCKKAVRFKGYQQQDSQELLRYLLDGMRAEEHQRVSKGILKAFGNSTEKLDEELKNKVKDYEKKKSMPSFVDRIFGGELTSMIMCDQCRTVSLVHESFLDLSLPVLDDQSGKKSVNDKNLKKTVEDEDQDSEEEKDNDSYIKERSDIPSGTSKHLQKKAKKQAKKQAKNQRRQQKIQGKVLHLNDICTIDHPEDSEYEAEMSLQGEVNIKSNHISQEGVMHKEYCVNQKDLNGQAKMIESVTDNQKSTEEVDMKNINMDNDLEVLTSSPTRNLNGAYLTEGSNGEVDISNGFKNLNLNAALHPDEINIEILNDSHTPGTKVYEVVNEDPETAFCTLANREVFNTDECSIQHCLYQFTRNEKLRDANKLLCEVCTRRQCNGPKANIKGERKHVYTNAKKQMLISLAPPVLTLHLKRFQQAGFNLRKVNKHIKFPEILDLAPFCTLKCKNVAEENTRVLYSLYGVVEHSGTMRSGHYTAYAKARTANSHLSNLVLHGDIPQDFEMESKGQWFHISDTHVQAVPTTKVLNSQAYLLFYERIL
Chain of UCHL1 (P09936 whole entry, looked up): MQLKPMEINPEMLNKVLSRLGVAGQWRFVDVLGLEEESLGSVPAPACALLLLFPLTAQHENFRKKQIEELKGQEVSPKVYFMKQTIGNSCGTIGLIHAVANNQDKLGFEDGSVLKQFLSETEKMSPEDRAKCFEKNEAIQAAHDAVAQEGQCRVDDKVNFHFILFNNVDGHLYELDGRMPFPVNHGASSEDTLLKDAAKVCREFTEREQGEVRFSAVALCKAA

CNC(=O)Cn1cc(NC(=O)CCl)cn1
inactive: OTUD6B -0.476 | OTUD7B -0.454 | PRPF8 1e-05 | PSMD7 -0.0882 | UCHL3 0.189 | UCHL5 -0.399 | USP10 -0.209 | USP15 -0.375 | USP16 -0.148
active: UCHL1 -1.59
